Screening results deposited in PubChem BioAssay by National Center for Advancing Translational Sciences (NCATS).
KB-3-1 tox: qHTS assay for MDR1-selective chemotherapeutics: Primary screen using the parental adenocarcinoma cell KB-3-1; KB-3-1 viability, CellTiter-Glo ATP luminescence, 72 h; Potency, µM (series often up to 46.1 µM), hits mostly cytotoxic; actives 1.4% (n = 400,000); AID 1347075, 2019; note: nearly all actives have a fitted effect of over 60% in size
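Parental KB-3-1 viability, qHTS format: 72 h compound exposure, 37 °C; CellTiter-Glo; media-only wells and DMSO plates as controls; concentration-effect fits on corrected data.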
HT1080NT lethal: qHTS for induction of synthetic lethality in tumor cells producing 2HG: qHTS for the HT-1080-NT fibrosarcoma cell line; HT-1080-NT fibrosarcoma viability, CellTiter-Glo ATP luminescence, 48 h; Potency, µM (titrated, usually from 46.1 µM), actives largely listed as cytotoxic; actives 1.6% (n = 360,000);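 note: NT is the 2HG producing partner of a matched IDH1 knockdown line; nearly all actives have a fitted effect of over 55% in size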
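Compounds were tested in concentration-response format on HT-1080-NT cells for 48 hours at 37 degrees C. Cell viability came from CellTiter-Glo luminescence; curves were classified by r2, response magnitude and activity.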
HT1080 IDH1KD tx: qHTS for induction of synthetic lethality in tumor cells producing 2HG: qHTS for the HT-1080-IDH1KD cell line; AID 686971, 2013; HT-1080 IDH1 knockdown viability, ATP luminescence, 48 h; actives 2% (n = 360,000); Potency, µM (highest dose often 46.1 µM), actives largely listed as cytotoxic
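Using the IDH1-knockdown HT-1080 line run in the same batch and compound series as the NT line, viability after 48 h at 37 °C was determined by CellTiter-Glo luminescence and expressed as % activity.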
KB-V1 MDR tox: qHTS assay for MDR1-selective chemotherapeutics: Primary screen using the drug-selected MDR subline cells KB-V1 | KB-V1 MDR cells viability, CellTiter-Glo, 72 h | Potency, µM (highest dose often 46.1 µM), most hits filed as cytotoxic | actives 3.4% (n = 400,000); note: nearly all actives have a fitted effect of over 60% in size
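Potencies derive from concentration-effect curves fitted to normalized luminescence (CellTiter-Glo) of KB-V1 cells treated for 72 h at 37 degrees C in phenol-red-free DMEM containing 10% FBS.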
SW480 rereplic: A quantitative high throughput screen for small molecules that induce DNA re-replication in SW480 colon adenocarcinoma cells; AID 624297, 2012; SW480 DNA re-replication, Hoechst DNA content imaging, 48 h; actives 1.8% (n = 340,000); Potency, µM (highest dose often 46.1 µM), actives largely listed as activators; note: nearly all actives have a fitted effect of over 55% in size
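Per well, 250 cells were exposed to pinned compound for 48 hr. Nuclear DNA was visualised with Hoechst (40 min, 37 C) and total object intensity recorded by fluorescence scanning.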
MCF10A rereplic: A quantitative high throughput screen for small molecules that induce DNA re-replication in MCF 10a normal breast cells; MCF 10A DNA re-replication, Hoechst nuclear intensity, 48 h; Potency, µM (series often up to 46.1 µM), hits mostly activators; actives 2.9% (n = 350,000); AID 624296, 2012; note: nearly all actives have a fitted effect of over 50% in size
Numbers stand for hits; i = inactive; ? = inconclusive; nt = not tested or not shown; [ ] = remark or other dose. Compounds with a hit are over-represented: about 7.9% of the library has one in this group of screens. Calls come from the whole dose curve; as a rule, active = well fitted curve in the direction sought with a large enough effect; inconclusive = small, poorly fitted or top-dose-only effect, or another doubt; inactive = no such curve, though single readings can be large; an effect the other way counts as inactive or inconclusive.

SMILES | KB-3-1 tox | HT1080NT lethal | HT1080 IDH1KD tx | KB-V1 MDR tox | SW480 rereplic | MCF10A rereplic
O=C(NCC1CC1)c1cc2c(c(-c3cccc(-c4ccccc4F)c3)n1)[C@H](CCO)N(C(=O)CC1CC1)C2 | ? | 23.1µM | ? | ? | nt | nt
O=C(c1cc2ccccc2oc1=O)N1CCN(c2ccc(F)cc2)CC1 | i | nt | nt | i | nt | nt
COc1cccc(C(=O)N2CCC(C(=O)Nc3cccc(Cl)c3)CC2)c1 | i | nt | nt | i | nt | nt
CCN(CC)c1ccc(N)cc1 | ? | 8.2µM | 15µM | i | ? | ?
O=C(Cn1c(=O)n(Cc2ccco2)c(=O)c2oc3ccccc3c21)Nc1ccc(F)c(Cl)c1 | i | nt | nt | ? | nt | nt
O=S(=O)(c1ccc(N2CCCC2c2nc3ccccc3s2)nc1)N1CCOCC1 (centres undefined) | i | i | i | 8.2µM | i | i
C=CCN1C(=O)NC(c2ccccc2)(C(F)(F)F)S/C1=C(\C#N)c1nnc(N2CCOCC2)n1-c1ccccc1 (centres undefined) | i | i | i | ? | i | 21µM
CCC(=O)N1CCN(c2nc(CC)nc3sc4c(c23)CCCC4)CC1 | i | i | i | ? | i | i
COc1cc(/C=N\NC(=O)c2sc(N)nc2C)cc(OC)c1OC | i | i | i | i | i | 21µM
Cc1c(O)ccc2c3c(c(=O)oc12)CCC(C)C3 (centres undefined) | i | i | i | ? | i | i
COc1cc(SC)ccc1C(=O)Nc1ccc(Cl)cn1 | ? | i | i | 13µM | i | i
Cc1ccccc1C(=O)N1CCN(c2ccc(NC(=S)NC(=O)c3cccs3)cc2)CC1 | ? | ? | i | i | ? | i
Oc1ccccc1-c1cc(-c2ccccc2)n[nH]1 | i | i | i | i | ? | i
COc1ccc(-c2cn(-c3ccc(C)c(Cl)c3)c(=S)[nH]2)cc1OC | 16µM | i | i | i | i | i
O=[N+]([O-])c1ccc(S(=O)Cc2ccccc2)c([N+](=O)[O-])c1 (centres undefined) | ? | 16.4µM | 16.4µM | ? | 23.1µM | 4.11µM
O=C(Nc1ccc(Cl)c(Cl)c1)Nc1ccc(N2CCCC2)c(S(=O)(=O)Nc2ccccc2Cl)c1 | 5.2µM | ? | 13µM | 23µM | ? | ?
COc1ccccc1N1CCN(C2CCN(C(=O)c3cccc(F)c3)CC2)CC1 | i | i | i | 16.4µM | i | i
CC1=C(C(=O)Nc2cccc(C(F)(F)F)c2)C2(CCCCCC2)OC1=O | i | nt | nt | i | nt | nt
CCOc1cc(/C=C2\C(=N)N3N=C(S(C)(=O)=O)SC3=NC2=O)ccc1OCCOc1cccc(OC)c1 | i | ? | i | i | i | 23.1µM
OCCN1CCN(CCCN2c3ccccc3C=Cc3ccccc32)CC1 | nt | nt | nt | nt | ? | i
Cc1ccc(/C=C/C(=O)c2ccc(O)cc2)cc1 | ? | i | ? | ? | 18µM | ?
CC(C)CCNC(=O)c1ccc(Cn2c(SCC(N)=O)nc3ccccc3c2=O)cc1 | i | nt | nt | i | nt | nt
Cc1c2ccccc2nc2ccccc12 | i | i | i | i | i | i
COc1cccc(N2CCN(C(=O)CC(C)(C)CC3=NS(=O)(=O)c4ccccc4N3)CC2)c1 | i | i | i | i | i | ?
CN(C)CCCNC(=O)C(=O)Nc1ccc2c(c1)N(S(=O)(=O)c1cccs1)CCC2 | ? | i | i | i | i | ?
SMILES | KB-3-1 tox | HT1080NT lethal | HT1080 IDH1KD tx | KB-V1 MDR tox | SW480 rereplic | MCF10A rereplic
CCn1c(=O)cc(OCC(=O)Nc2ccc(C)cn2)c2ccccc21 | i | i | i | ? | i | 20.6µM
NC(N)=NN=C(c1ccc(F)cc1)c1ccc(C(F)(F)F)cc1 | 3.7µM | 2.9µM | 7.3µM | ? | 6.5µM | ?
CC(C)OC(=O)/C(=C/c1ccc(Br)cc1)NC(=O)c1ccco1 | i | i | i | 16.4µM | i | i
O=C(O)Cc1sc(Nc2ccccc2)nc1-c1cccs1 | i | i | i | i | ? | 23.1µM
Cc1c(C(=O)N2CCc3ccccc32)oc2ccccc12 | i | i | i | 18µM | i | i
COc1ccc(S(=O)(=O)Nc2ccc3cn[nH]c3c2)cc1C | i | i | i | ? | i | i
COc1cc(C2NC(=O)NC(C)=C2C(=O)Nc2cc(C)cc(C)c2)ccc1O (centres undefined) | i | nt | nt | i | nt | nt
CCc1ccccc1NC(=O)CSc1ncccc1C(=O)O | i | nt | nt | ? | nt | nt
O=C1CCCc2c1cc(C(=O)O)c(=O)n2-c1ccccc1 | i | i | i | i | i | i
Cc1cccc(Cn2cnc3c(oc4ccccc43)c2=O)c1 | i | nt | nt | ? | nt | nt
COc1cccc(NC(=O)C(Sc2nnc3ccccn23)c2ccccc2)c1 (centres undefined) | i | i | i | 21µM | i | ?
CCN1CCN(C(c2ccccc2Cl)c2sc3nc(-c4ccco4)nn3c2O)CC1 (centres undefined) | i | nt | nt | i | nt | nt
COc1ccc2c(c1OC)C(=O)OC2[C@H]1c2c(cc3c(c2OC)OCO3)CCN1C (some centres undefined) | nt | nt | nt | nt | i | i
COC(=O)CSc1nc2c(c(-c3ccc(O)cc3)c1C#N)CCCC2 | i | i | i | i | ? | 18µM
CCCC(=O)Nc1ccc2nc(SCCOc3ccccc3)sc2c1 | i | nt | nt | i | nt | nt
CCOc1ccc(NC(=O)CN(C)C(=O)C2CCCC2)cc1OCC | i | i | i | i | i | 0.651µM
Cc1cc([N+](=O)[O-])ccc1NC(=O)CCC(=O)N1CCCCC1 | i | i | i | i | i | i
Fc1cccc(F)c1-n1c(CN2CCOCC2)csc1=S | i | i | i | i | i | i
COc1ccc2nc(NC(=O)c3ccoc3C)sc2c1 | i | 10µM | 11µM | 7.3µM | i | ?
S=C(NCCc1ccccc1)N1CCN(C(=S)NCCc2ccccc2)CC1 | i | i | i | i | i | i
COc1ccc(S(=O)(=O)N2CCCOC2CNC(=O)C(=O)NCCc2ccco2)cc1C (centres undefined) | 6.5µM | 16µM | 18µM | i | 18µM | ?
O=C(c1ccc(CS(=O)c2cccc(Cl)c2)o1)N1CCN(c2ccccn2)CC1 (centres undefined) | 7.31µM | ? | ? | ? | i | ?
CC1CCN(c2ccc(-c3cccc(NS(=O)(=O)c4ccc(F)cc4F)c3)nn2)CC1 | i | nt | nt | i | nt | nt
CCCNC(=O)c1noc2c1CCc1ccccc1-2 | i | ? | i | i | i | i
O=C(Nc1cccc(Cl)c1)C1CCCN(c2nn3cc(-c4ccc(F)cc4)nc3s2)C1 (centres undefined) | i | nt | nt | ? | nt | nt
